HP1b chromo inh: HTS for Inhibitors of HP1-beta Chromodomain Interactions with Methylated Histone Tails | Chromobox protein homolog 1 (Homo sapiens), P83916 | AlphaScreen HP1-beta / biotin-H3K9me3 peptide binding | Potency, µM (doses to about 114 µM), for the others: top-dose activity change, negative = inhibition, hits mostly inhibitors | 0.56% of 390,000 active | AID 540317, 2011; note: potency is the fitted concentration of half-maximal effect; nearly all actives have a fitted effect of over 70% in size
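Compound inhibition of the preformed complex between 50 nM HP1-beta and 50 nM biotinylated H3K9me3 peptide was read by AlphaScreen. Buffer was PBS pH 7.4 with 0.01% Tween-20. Incubations ran 30 min at room temperature, with 10 ug/mL donor/acceptor beads.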
PLK1 PBD block: qHTS for Inhibitors of PLK1-PDB (polo-like kinase 1 - polo-box domain): Primary Screen; Plk1 PBD binding of FITC phosphopeptide, fluorescence polarization; Potency, µM, without a hit: max response, negative = inhibition, hits mostly inhibitors; 2.8% of 360,000 active; AID 720504, 2013; note: potency is the fitted concentration of half-maximal effect; series mostly up to about 57 µM; % is set by controls: 0 for no effect and ±100 for the full control effect; nearly all actives have a fitted effect of over 65% in size
JMJD2A Tudor: qHTS Assay for Inhibitors of JMJD2A-Tudor Domain; Lysine-specific demethylase 4A (Homo sapiens), O75164; AlphaScreen JMJD2A-Tudor / H3K4me3 peptide binding; Potency, µM (series often up to 114 µM), for the others: top-dose activity change, negative = inhibition, hits mostly inhibitors; 4.4% of 390,000 active; AID 504339, 2011; note: potency is the fitted concentration of half-maximal effect; % is set by controls: 0 for no effect and ±100 for the full control effect; nearly all actives have a fitted effect of over 50% in size
PI5P4Ka inh: qHTS for Inhibitors of phosphatidylinositol 5-phosphate 4-kinase (PI5P4K); Phosphatidylinositol 5-phosphate 4-kinase type-2 alpha (Homo sapiens), P48426; max response, %; AID 652105, 2013; PI5P4Kalpha enzyme, ADP-Glo luminescence, 60 min; active compounds read low; 1.2% of 330,000 active; active = max response of -50% or lower; inconclusive = between -30% and -50%; inactive = -30% or higher; note: value at the top dose of about 77 µM; % is set by controls: 0 for no effect and ±100 for the full control effect
Target sequence (P48426 whole entry, looked up): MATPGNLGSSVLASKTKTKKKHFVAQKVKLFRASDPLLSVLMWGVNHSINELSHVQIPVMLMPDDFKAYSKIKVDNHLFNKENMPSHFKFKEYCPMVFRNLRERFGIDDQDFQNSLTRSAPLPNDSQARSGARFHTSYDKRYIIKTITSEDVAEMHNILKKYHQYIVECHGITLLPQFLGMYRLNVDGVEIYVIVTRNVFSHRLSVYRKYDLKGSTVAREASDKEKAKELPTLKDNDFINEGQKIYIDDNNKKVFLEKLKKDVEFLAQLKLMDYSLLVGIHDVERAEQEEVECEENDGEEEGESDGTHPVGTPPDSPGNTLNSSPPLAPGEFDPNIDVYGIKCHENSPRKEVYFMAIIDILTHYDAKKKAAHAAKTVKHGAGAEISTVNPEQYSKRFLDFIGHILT
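qHTS, 1536-well: enzyme/substrate mix, compound by pin tool, 5 microM ATP final; RT 60 min; ADP-Glo reagents 1 (45 min) then 2 (30 min); luminescence.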
G9a inh: qHTS Assay for Inhibitors of Histone Lysine Methyltransferase G9a; G9a H3K9 monomethylation, AlphaScreen, 2 h; Potency, µM (highest dose often 102 µM), without a hit: top-dose activity, negative = inhibition, actives largely listed as inhibitors; 8.8% of 350,000 active; note: potency is the fitted concentration of half-maximal effect; % is set by controls: 0 for no effect and ±100 for the full control effect; nearly all actives have a fitted effect of over 75% in size
Target sequence (Q96KQ7 913-1193 limits assumed): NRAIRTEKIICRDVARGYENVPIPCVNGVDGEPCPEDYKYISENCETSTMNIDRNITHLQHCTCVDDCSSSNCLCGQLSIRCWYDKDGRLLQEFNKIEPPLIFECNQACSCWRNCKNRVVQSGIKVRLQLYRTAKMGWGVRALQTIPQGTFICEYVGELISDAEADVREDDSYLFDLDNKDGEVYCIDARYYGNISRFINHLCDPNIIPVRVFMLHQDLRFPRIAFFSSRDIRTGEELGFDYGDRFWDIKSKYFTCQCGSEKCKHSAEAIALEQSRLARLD
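Enzyme 20 nM + cpd, 15 min RT; add b-H3K9 pep 500 nM / SAM 20 uM; 2 h RT; anti-H3K9me1 Ab 0.5 ug/mL + SA donor / anti-rabbit acceptor beads 20 ug/mL each, 10 min; AlphaScreen read.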
BAZ2B block: qHTS Assay for Inhibitors of BAZ2B. Bromodomain adjacent to zinc finger domain protein 2B (Homo sapiens), Q9UIF8. AlphaScreen BAZ2B-H3K14Ac peptide displacement. Potency, µM (doses to about 114 µM), for inactives: at the top dose activity change, negative = inhibition, actives largely listed as inhibitors. 4.4% of 360,000 active. AID 504333, 2011; note: potency is the fitted concentration of half-maximal effect; % is set by controls: 0 for no effect and ±100 for the full control effect; nearly all actives have a fitted effect of over 60% in size
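Inhibition is scored as reduced AlphaScreen emission. The BAZ2B/b-H3(5-23)K14Ac complex (50 nM each) in PBS pH 7.4, 0.01% Tween-20 meets compound (up to 110 uM) for 30 min at RT before bead addition.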
* marks the source's active call; other numbers are inactive results; ? = inconclusive; . = not tested or not shown; [ ] = dose if it differs, or a comment. An excerpt weighted towards active compounds, which were near 12% of everything screened. Unless noted, calls come from the whole dose curve; as a rule, active = well fitted curve in the direction sought with a large enough effect; inconclusive = small, poorly fitted or top-dose-only effect, or another doubt; inactive = no such curve, though single readings can be large; an effect the other way counts as inactive or inconclusive.

SMILES | HP1b chromo inh | PLK1 PBD block | JMJD2A Tudor | PI5P4Ka inh | G9a inh | BAZ2B block
COc1ccc(/C=C/C(=O)c2ccncc2)c2ccccc12 | 38.5% | 5.5% | 56.2µM* | 13.4 | ? | -38.3%
O=C(NCc1csc(-c2ccccc2)n1)c1ccco1 | 10.9% | -4.7% | 0.0% | 0.2 | 6.0%[59 µM] | 1.9%
COc1ccc(C(=O)NN2CC(O)=C(c3nc4ccccc4n3C)C2=N)cc1OC | 23.2% | 3.3% | 4.47µM* | 1.2 | 15.5% | -8.0%
Cc1ccc(OCCCSc2nc(-c3ccc(C(C)(C)C)cc3)nc3cc(=O)[nH]n23)cc1C | ? | . | 25.1µM* | . | -0.1%[59 µM] | 44.7µM*
CCCCC(O)(CCCC)C(=O)NN(C(=O)OC)c1ccc(C)cc1 | 63.5% | -25.9% | 9.8%[57.1 µM] | -0.7 | . | -4.1%
COc1cc(C(=O)NC(=S)NNC(=O)c2ccc3c(c2)OCO3)cc(OC)c1OC | 8.7% | -2.6% | -13.4% | -19.0 | 35.5µM* | -4.9%
O=C(CSc1nnc(COc2ccccc2)n1Cc1ccco1)c1ccc(F)cc1 | 18.0% | -15.1% | 79.4µM* | -2.7 | 28.2µM* | ?
Cc1ccc(CCNS(=O)(=O)c2ccc3c(c2)CCN3C(=O)CCC(=O)O)cc1 | 65.5% | . | -1.0% | . | 21.3%[59 µM] | 19.1%
CCOc1ccccc1CN1CCNC(=O)C1CC(=O)NC1CCCCCC1 (stereo not drawn) | 18.5% | 21.2µM* | ? | -5.7 | ? | -8.5%
COc1ccc(CCn2nnnc2C2(c3ccc(C)cc3)CC2)cc1 | . | . | . | . | -5.0%[59 µM] | .
Cc1c2cnn(CC(=O)N3CCN(c4ccccc4)CC3)c(=O)c2c(C)n1Cc1ccc(F)cc1 | -3.7% | . | -17.4% | . | 6.1%[59 µM] | -5.3%
COC(=O)c1ccc(CNC(=O)CC[C@H]2O[C@@H](n3cc(C)c(=O)[nH]c3=O)C[C@@H]2O)cc1 | . | -0.2% | . | 1.1 | . | .
c1coc(-c2nnc3sc(Cc4cccs4)nn23)c1 | ? | 26.7µM* | 39.8µM* | . | ? | 50.1µM*
COc1ccc(CC(=O)NCc2ccccc2)cc1 | -14.6% | 3.2% | -21.0% | 1.5 | 38.6% | 10.6%
O=C1c2cccnc2C(O)N1Cc1cccs1 (stereo not drawn) | 24.9% | -3.4% | -5.7% | . | -0.3%[59 µM] | -4.4%
COc1ccccc1N1CCN(C(=O)c2ccc3ncsc3c2)CC1 | 50.6% | -17.7% | -8.1%[11.4 µM] | 8.9 | . | .
CCCN(CC(=O)Nc1ccccc1C)C(=O)c1ccc2ccccc2n1 | 38.3% | -0.5% | 0.0% | 5.3 | -45.7% | -16.5%
O=C(C[n+]1ccc(C(=O)NCc2ccccc2)cc1)c1ccc(OC(F)F)cc1 | 31.7% | -7.2% | -9.9% | 5.1 | ? | 16.3%
COC(=O)c1sc(NC(=O)c2ccc([N+](=O)[O-])o2)c(C#N)c1C | ? | ? | ? | -22.7 | 12.6µM* | ?
OCCN1CCN(c2ncnc3c2ncn3[C@H]2CN(Cc3ccc4c(c3)OCO4)C[C@@H](CO)O2)CC1 | . | -3.2% | . | -2.2 | . | .
COc1ccccc1CNC(=O)CCS(=O)(=O)c1cccs1 | 29.2% | -14.0% | -14.6% | -1.6 | 44.7µM* | 14.6%
Nc1cc(=O)[nH]c(=O)n1-c1cccc(F)c1 | 21.6% | 1.6% | 1.8% | 8.1 | 5.8% | -12.7%
CC1(C)Cc2noc(N)c2C(C)(C)N1O | 16.6% | -0.6% | 31.6µM* | 3.6 | ? | -7.0%
CCc1ccc(Nc2nnc(SCC(=O)Nc3sccc3C(N)=O)s2)cc1 | 0.0% | -7.2% | -33.1% | -25.9 | 11.2µM* | ?
Cc1ccc(C)c(N2CCN(C(=O)CCS(=O)(=O)c3ccc4c(c3)CCN4C(=O)C3CC3)CC2)c1 | 27.7% | -4.9% | -25.0% | 0.7 | 1.7% | -12.4%
SMILES | HP1b chromo inh | PLK1 PBD block | JMJD2A Tudor | PI5P4Ka inh | G9a inh | BAZ2B block
Cc1ccc(-n2nc3ccc(NC(=O)c4ccc5c(c4)OCO5)cc3n2)cc1 | 16.5% | -2.8% | -13.9% | . | 70.8µM* | -5.6%
C=CCn1c(Cc2cccs2)nnc1SCC(=O)c1ccc2ccccc2c1 | 13.8% | -1.9% | -23.9% | . | 28.2µM* | -8.5%
Cc1ccc(S(=O)(=O)N2CCCC2C(=O)Nc2nc3c(s2)CCCC3)cc1 (stereo not drawn) | -4.6% | 0.2% | -23.7% | 6.3 | 44.7µM* | ?
Cc1cc(C)n2nc(C(=O)Nc3nccs3)nc2n1 | 27.3% | -4.5% | 11.2µM* | . | -9.3% | 3.7%
CCc1ccc(NC(=O)Cn2c(=O)n(CCCCC(=O)NCc3ccc4c(c3)OCO4)c(=O)c3ccccc32)cc1 | 32.9% | . | -2.0% | . | 14.5%[59 µM] | 4.1%
COc1cccc(Nc2ncc3nc(C)c(=O)n(CCC#N)c3n2)c1 | . | . | . | . | -4.5%[12.7 µM] | .
Cc1ccc(CSCCNC(=O)C2CCN(S(=O)(=O)Cc3ccccc3)CC2)cc1 | 39.1% | . | -3.0% | . | -1.0%[59 µM] | -11.8%
CCOc1ccc(-c2cc(NC(=O)c3ccccc3)c(C(=O)OC)s2)cc1 | 56.4% | . | 11.7% | . | 1.6%[59 µM] | 10.7%
CCCN1C(=O)/C(=C/c2ccccc2OCc2ccc(C(=O)O)cc2)NC1=S | -25.4% | -17.2% | -28.5% | -1.3 | ? | -29.0%
COc1ccccc1CNC(=O)COC(=O)Cc1ccc(Cl)cc1 | 58.1% | 0.2% | 10.7% | 2.8 | 34.6% | 42.0%
CCCC1=C(C(=O)OCC)C(c2cc(Cl)cc(OC)c2OCC(=O)OCC)NC(=O)N1 (stereo not drawn) | -17.3% | 29.9µM* | -12.3%[11.4 µM] | -1.3 | 24.1%[59 µM] | -5.0%
COc1ccc(-c2nnc(SCC(=O)c3cccs3)n2-c2ccc(Cl)cc2)cc1 | 38.7% | -5.5% | -9.7% | -2.3 | ? | -7.9%
CCN1C(=O)C(Cc2nc3ccccc3c(=O)n2-c2cccc(C)c2)c2ccccc21 (stereo not drawn) | -7.7% | . | ? | . | ? | ?
CCC(C)Sc1nnc(NS(=O)(=O)Cc2ccccc2)s1 (stereo not drawn) | 44.4% | -27.0% | -8.2% | 1.9 | 31.6µM* | -23.8%
c1ccc2cc(OCCCn3ccnc3)ccc2c1 | ? | -22.4% | 3.98µM* | 5.2 | 25.1µM* | 50.1µM*
CCOC(=O)C1=C(CS(=O)(=O)c2ccc(F)cc2)NC(=O)NC1c1ccc(O)c(O)c1 (stereo not drawn) | -21.0% | -11.5% | -30.4% | 4.8 | 14.1µM* | -34.3%
